OPRM1-OPRD1 inv = inverse agonists of human mu-delta opioid receptor heterodimerization. cell-based MOR-DOR heterodimer luminescence, inverse agonism. 0.21% of 340,000 active. P35372+P41143. inhibition, % at 9.3 µM; in the data active = inhibition above about 22%, passing the limit was not always enough
HTR5A ag ctr = counter-screen for OPRM1-OPRD1 agonists: human HTR5A agonism. P47898. activation, % at 9.3 µM. HTR5A agonist assay, luminescence, cell-based. 0.61% of 340,000 active. AID 504692; in the data active = activation mostly above about 9.5%, no sharp cut-off; inactive = mostly below about 7.6%
Target sequence (P47898 whole entry, looked up): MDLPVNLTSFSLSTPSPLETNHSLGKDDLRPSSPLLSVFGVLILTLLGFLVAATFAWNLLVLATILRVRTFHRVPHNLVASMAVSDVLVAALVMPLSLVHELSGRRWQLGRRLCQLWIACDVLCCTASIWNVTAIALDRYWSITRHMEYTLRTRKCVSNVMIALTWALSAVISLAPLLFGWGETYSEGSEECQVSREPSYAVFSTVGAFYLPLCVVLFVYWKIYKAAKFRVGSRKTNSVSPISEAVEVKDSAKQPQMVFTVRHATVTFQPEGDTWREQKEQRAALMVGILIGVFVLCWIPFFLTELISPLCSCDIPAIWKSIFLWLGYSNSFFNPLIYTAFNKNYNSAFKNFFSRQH
HTR5A inv ag = counter-screen for OPRM1-OPRD1 inverse agonists: human HTR5A inverse agonism | HTR5A cell line, luminescence | inhibition, % at 9.3 µM | 0.083% of 340,000 active | AID 504634; in the data active = inhibition mostly above about 23%, no sharp cut-off; inactive = mostly below about 18%
OPRM1-OPRD1 ag = OPRM1-OPRD1 heterodimerization agonism. AID 504326. P35372+P41143. 0.3% of 340,000 active. activation, % at 9.3 µM. cells, luminescence
MOR-DOR ag conf = confirmation of human OPRM1-OPRD1 heterodimerization agonists | AID 504904 | activation, % at 9.3 µM | cells, MOR-DOR heterodimerization, luminescence complementation | shares compounds with OPRM1-OPRD1 ag | 45% of 830 active
HTR5A ag ctr2 = activates human HTR5A in OPRM1-OPRD1 agonist counter-screen; shares compounds with OPRM1-OPRD1 ag; HTR5A agonist counterscreen, cell luminescence; activation, % at 9.3 µM; 8% of 830 active; AID 504905; in the data active = activation above about 17%
Large screens that a line does not name were inactive (follow-up assays come after a bar, where shown). Hits are enriched below; roughly 1.1% of the tested compounds scored in any of these assays. Rule as the data show it, unless noted: active = activation above about 18%; inactive = the rest.

CSc1ncccc1C(=O)OCC(=O)NC(C)CCc1ccccc1 (stereo not given)	none
CCOc1ccc(NC(=S)Nc2ccc3nsnc3c2)cc1	OPRM1-OPRD1 ag 22 | MOR-DOR ag conf inactive | HTR5A ag ctr2 inactive
CN(C)C(CNC(=S)Nc1cccc(Cl)c1)c1ccccc1 (stereo not given)	OPRM1-OPRD1 ag 357 | MOR-DOR ag conf 421 | HTR5A ag ctr2 inactive
O=C(C1=C(c2ccccc2)C(=O)c2ccccc2C1=O)c1ccccc1	OPRM1-OPRD1 ag 20.2 | MOR-DOR ag conf inactive | HTR5A ag ctr2 inactive
Cc1ccc(S(=O)(=O)N2[C@@H](c3ccc(C(C)(C)C)cc3)C(C(=O)O)=CC[C@H]2c2cccs2)cc1	OPRM1-OPRD1 ag 26 | MOR-DOR ag conf 24 | HTR5A ag ctr2 inactive
O=C1COc2ccc(C(=O)COc3ccc(Cl)cc3Br)cc2N1	none
O=C(CC1C=CCC1)Nc1ccccc1 (stereo not given)	none
Cc1oc(-c2ccccc2Cl)nc1CS(=O)CC(=O)NC1CC1 (stereo not given)	none
CCOC(=O)C1(CC2CC2)CCN(Cc2ccc3cccc(F)c3n2)CC1	OPRM1-OPRD1 ag 24.2 | MOR-DOR ag conf 27.8 | HTR5A ag ctr2 inactive
Cc1ccc(CNC(=O)/C=C/c2c(Cl)cccc2Cl)cc1	none
CN1CCN(c2ccc(NC(=O)c3ccc(-c4ccc(Br)cc4)o3)cc2)CC1	HTR5A ag ctr 17, OPRM1-OPRD1 ag 345 | MOR-DOR ag conf 36 | HTR5A ag ctr2 inactive
O=S(=O)(Nc1cc(Cl)ccc1-n1cncn1)c1ccccc1Cl	OPRM1-OPRD1 ag 73 | MOR-DOR ag conf inactive | HTR5A ag ctr2 inactive
CCOC(=O)C1=C(C)N(CCCCCC(=O)O)C(=O)NC1c1ccccc1OS(=O)(=O)c1ccc(C)cc1 (stereo not given)	OPRM1-OPRD1 ag 57.4 | MOR-DOR ag conf inactive | HTR5A ag ctr2 inactive
O=C(CN1C(=O)NC2(CCCCC2)C1=O)N1CCN(S(=O)(=O)c2ccc(F)c(F)c2F)CC1	none
O=C(NCCCN1CCCC1=O)c1ccc(S(=O)(=O)Nc2cccc(C(F)(F)F)c2)cc1	none
Cn1cnc([N+](=O)[O-])c1S(=O)(=O)Nc1ccccc1	none
O=C(NNC(=S)NC(=O)c1ccc(F)cc1)c1ccncc1	none
O=C(CNc1ccc2ccccc2c1)N/N=C/c1ccc([N+](=O)[O-])o1	HTR5A ag ctr 9.3, OPRM1-OPRD1 ag 38 | MOR-DOR ag conf inactive | HTR5A ag ctr2 inactive
COc1ccc(S(=O)(=O)N2CCCCC2)cc1NC(=O)Cc1sc(C)nc1-c1ccc(F)cc1	none
CCOC(=O)c1ccc(Nc2ncnc3c2cnn3C)cc1	none
O=C(O)c1cccc(NC2=C(Cl)C(=O)c3ccccc3C2=O)c1	OPRM1-OPRD1 ag 22 | MOR-DOR ag conf inactive | HTR5A ag ctr2 inactive
CCOC(=O)c1c(NC(=O)CN2CCCCC2)sc(CN(C)C)c1-c1ccccc1	HTR5A ag ctr 8.1
Cc1cc(/C=C2\SC(=S)N(C)C2=O)c(C)n1-c1cccc(O)c1	OPRM1-OPRD1 ag 30 | MOR-DOR ag conf inactive | HTR5A ag ctr2 inactive
Cc1ccc(CC(=O)NCC(c2ccco2)N(C)C)cc1C (stereo not given)	OPRM1-OPRD1 ag 69 | MOR-DOR ag conf 56 | HTR5A ag ctr2 inactive
Cc1ccc(C(=O)N2CC(=O)NC(=O)C2)cc1	none
COc1ccccc1NS(=O)(=O)c1cccc(C(=O)NC2CCN(Cc3ccccc3)CC2)c1	OPRM1-OPRD1 ag 20 | MOR-DOR ag conf inactive | HTR5A ag ctr2 inactive
CC(C)NC(=O)c1onc(CSc2ccc(F)cc2)c1C(=O)NC(C)C	none
O=C(Cc1ccccc1)NN1C(=O)C2C3C=CC(C3)C2C1=O (stereo not given)	none
CCSc1nnc2c(n1)OC1(CCCC1)Nc1ccccc1-2	none
Cc1noc(C)c1S(=O)(=O)Nc1ccc2c(c1)CC(=O)N([C@H](C)CO)C[C@H](C)[C@H](CN(C)S(=O)(=O)c1ccc(F)cc1)O2	none
O=C(COC(=O)c1cncc(Br)c1)Nc1ccc(F)c(F)c1F	none
CNC(=O)NC(=O)CSc1ccc(S(=O)(=O)N(C)C2CCCCC2)cn1	none
O=C1NCCN(Cc2cccc(Oc3ccccc3)c2)C1CC(=O)N1CCCO1 (stereo not given)	none
Cc1ccccc1OCc1nc(-c2ccc(NC(=O)c3ccc4c(c3)OCO4)cc2)no1	OPRM1-OPRD1 ag 21 | MOR-DOR ag conf inactive | HTR5A ag ctr2 inactive
CN(C)C(CNC(=O)c1cc2ccccc2o1)c1ccco1 (stereo not given)	OPRM1-OPRD1 ag 22 | MOR-DOR ag conf 147 | HTR5A ag ctr2 inactive
Cn1cnc2c(cnn2C)c1=O	none
CCOC(=O)/C(=C\c1ccccc1)C(=O)c1cc(C(C)=O)c(Nc2ccccc2)s1	none
Cc1ccccc1NC(=O)Cc1nc(COC(=O)C(C)C)cs1	none
Cc1cccc(NC(=S)NCC(c2ccccc2)N(C)C)c1 (stereo not given)	OPRM1-OPRD1 ag 348 | MOR-DOR ag conf inactive | HTR5A ag ctr2 inactive
O=C(Nc1ccccc1Cl)C(Cl)C(=O)c1ccccc1 (stereo not given)	OPRM1-OPRD1 inv 52
CN(C(=O)COC(=O)C1CCN(S(=O)(=O)c2c(Cl)cccc2Cl)CC1)C1CCCCC1	none
CCC(OC(=O)CN1C(=O)c2ccccc2C1=O)C(=O)NC1CCCC1 (stereo not given)	none
O=C(Cn1c(-c2ccccc2)c[n+]2ccsc12)c1ccc([N+](=O)[O-])cc1	OPRM1-OPRD1 ag 81 | MOR-DOR ag conf inactive | HTR5A ag ctr2 40
O=C(Nc1ccccc1C(F)(F)F)NC1CCCCCCC1	none
CC(C)CC(/C(O)=C(\C#N)c1nc2ccccc2[nH]1)N1C(=O)c2ccccc2C1=O (stereo not given)	OPRM1-OPRD1 ag 31 | MOR-DOR ag conf 30 | HTR5A ag ctr2 inactive
CCc1c(N)nc(N)nc1Nc1ccccc1C	OPRM1-OPRD1 ag 21 | MOR-DOR ag conf inactive | HTR5A ag ctr2 inactive
COC(=O)c1c(-n2cnnn2)sc(C)c1C	HTR5A ag ctr 12
Nc1nc(SCC(=O)Nc2ccccc2)nc2nc3c(cc12)CCCC3	OPRM1-OPRD1 ag 35 | MOR-DOR ag conf inactive | HTR5A ag ctr2 inactive
Cc1ccccc1Nc1nc(N)nc(C)c1Br	none
CC(=O)c1ccc(S(=O)(=O)N2CCN(C(C)C(=O)N(C)Cc3ccccc3)CC2)cc1 (stereo not given)	none
CCOCC(=O)Nc1nc2ccc(OCC)cc2s1	none
COc1ccc(CN2CCC(N(CCc3ccccc3)Cc3ccccc3)CC2)c(OC)c1	OPRM1-OPRD1 ag 107.2 | MOR-DOR ag conf inactive | HTR5A ag ctr2 inactive
COc1ccc(NC(=O)c2cc(-c3ccco3)nc3ccccc23)cc1	OPRM1-OPRD1 ag 50 | MOR-DOR ag conf 22 | HTR5A ag ctr2 20

Screening results deposited in PubChem BioAssay by The Scripps Research Institute Molecular Screening Center.
